Measurements published in paper PMC4336329 (PLoS ONE, 2015).
In all, about 310,000 compounds went through this assay and about 2,200 (0.71%) showed an effect of 50% or more. Effects have a minus sign here. Many of the other results were omitted from the sample, so strong results are more common in it than they were.

molecular target: human ether-à-go-go-related gene (hERG) potassium channel (human, UniProt Q12809); assay: primary screen, population patch clamp on CHO cells stably expressing hERG; higher = less effect of the substance
Sequence (Q12809 whole entry, looked up): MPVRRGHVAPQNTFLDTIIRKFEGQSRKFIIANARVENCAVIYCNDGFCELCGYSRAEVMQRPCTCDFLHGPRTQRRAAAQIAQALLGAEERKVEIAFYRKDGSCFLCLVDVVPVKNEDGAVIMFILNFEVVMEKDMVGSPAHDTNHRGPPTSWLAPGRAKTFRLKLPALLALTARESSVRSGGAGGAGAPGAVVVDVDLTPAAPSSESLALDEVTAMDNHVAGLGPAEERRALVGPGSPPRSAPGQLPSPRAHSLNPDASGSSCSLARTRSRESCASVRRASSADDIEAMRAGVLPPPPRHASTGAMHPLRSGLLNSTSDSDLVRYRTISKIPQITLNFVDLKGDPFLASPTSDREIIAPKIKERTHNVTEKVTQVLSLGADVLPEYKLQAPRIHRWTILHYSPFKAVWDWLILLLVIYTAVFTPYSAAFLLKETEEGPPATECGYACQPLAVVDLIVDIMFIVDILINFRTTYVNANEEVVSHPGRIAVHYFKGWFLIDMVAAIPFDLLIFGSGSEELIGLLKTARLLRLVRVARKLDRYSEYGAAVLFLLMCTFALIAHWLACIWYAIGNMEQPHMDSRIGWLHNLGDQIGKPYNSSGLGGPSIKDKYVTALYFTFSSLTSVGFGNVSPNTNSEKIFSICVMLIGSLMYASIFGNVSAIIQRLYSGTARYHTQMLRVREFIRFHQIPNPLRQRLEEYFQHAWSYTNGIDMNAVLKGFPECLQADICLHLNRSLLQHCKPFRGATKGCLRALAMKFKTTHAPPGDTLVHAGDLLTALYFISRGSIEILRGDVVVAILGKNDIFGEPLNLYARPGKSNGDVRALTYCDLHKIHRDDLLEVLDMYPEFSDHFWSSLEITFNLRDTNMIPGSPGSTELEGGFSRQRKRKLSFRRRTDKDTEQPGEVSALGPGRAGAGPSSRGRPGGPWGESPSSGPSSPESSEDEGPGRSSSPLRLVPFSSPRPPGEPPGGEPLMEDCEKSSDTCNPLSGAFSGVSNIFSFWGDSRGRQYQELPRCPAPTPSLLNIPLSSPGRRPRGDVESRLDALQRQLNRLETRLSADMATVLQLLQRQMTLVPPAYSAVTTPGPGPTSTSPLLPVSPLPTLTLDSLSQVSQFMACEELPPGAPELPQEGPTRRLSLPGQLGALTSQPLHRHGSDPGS

SMILES	hERG current change (%, negative = inhibition) at 1uM
O=C(CC1OC(=O)c2ccccc21)Nc1cccc(S(=O)(=O)N2CCCCCC2)c1 (stereo not shown)	0.598%
COc1cc2c(cc1OC)CN(c1nc(CN3CCOCC3)nc3sc4c(c13)CCCC4)CC2	-54%
N=c1c(C(=O)NCc2ccccc2)cc2c(=O)n3ccccc3nc2n1Cc1ccco1	-75.5%
CCOC(=O)C1(CCOc2ccccc2)CCN(Cc2cc(OC)cc(OC)c2)CC1	-61.5%
CC(=O)Nc1ccc(/C=N/NC(=O)CCN2CCN(c3ccccc3)CC2)cc1	5.44%
CCCC(=NCCc1c(C)[nH]c2ccccc12)C1=C(O)CC(c2ccccc2)CC1=O (stereo not shown)	-11.1%
OCCC1CN(C2CCN(c3ccccc3)CC2)CCN1Cc1ccc(F)c(F)c1 (stereo not shown)	-71.1%
O=C(NCc1ccco1)c1n[nH]c(=O)c2ccccc12	11.8%
Cc1oc(-c2cccc(F)c2)nc1CN1CCCCC1CCc1ccccn1 (stereo not shown)	-89.5%
CCn1c(SCC(=O)N2CCCC2)nc2ccccc2c1=O	-7.76%
CN1CCCN(CC(O)COCc2cccs2)CC1 (stereo not shown)	5.43%
CCN1CCN(c2c(C(=O)c3ccc(OC)cc3)cnc3ccccc23)CC1	-67.9%
O=C(c1ccc(C(F)(F)F)cc1)C1CCCN(Cc2ccncc2)C1 (stereo not shown)	-7.99%
Cn1cccc1/C=N/N1CCN(c2ccccc2)CC1	18.1%
COc1ccccc1C(=O)N/C(=C/c1ccc(Br)cc1)C(=O)NCCO	1.21%
COC(=O)CSc1ccc(C#N)c(SCC(=O)OC)c1	12.6%
CCOC(=O)C1(Cc2ccc(Cl)cc2)CCN(C(C)Cc2ccc(O)c(OC)c2)CC1 (stereo not shown)	-7.39%
CCN1CCN(c2nc(-c3ccccc3)nc3ccccc23)CC1	-30.4%
CC(C)(C)OC(=O)NC(CNCc1ccccc1)Cc1ccccc1 (stereo not shown)	3.93%
O=C(c1cccnc1NCc1ccc(F)cc1)N1CCOCC1	5.16%
COCCCNC(=S)N1CCN(c2ccccc2)CC1	18.3%
COc1ccc(-c2[nH]ncc2CN2CCC(c3ccncc3)CC2)cc1F	-51.4%

SMILES	hERG current change (%, negative = inhibition) at 1uM
CCOc1ccc(N2CC(C(=O)N3CCN(c4ccccn4)CC3)CC2=O)cc1 (stereo not shown)	-9.35%
Cc1onc(-c2ccccc2)c1C(=O)OCc1nnc(-c2ccc([N+](=O)[O-])cc2)o1	-51.2%
Cl.c1ccc(CN2CCN(c3nc(NCc4ccco4)c4ccccc4n3)CC2)cc1	-54.5%
Cn1c(-[n+]2c(-c3ccccc3)cc(-c3ccccc3)cc2-c2ccccc2)nc2c([N+](=O)[O-])cccc21.[I-]	-6.1%
OCCC1CN(Cc2cc3ccccc3o2)CCN1Cc1ccc(F)cc1 (stereo not shown)	15.2%
CCOc1ccc(CN2CCN(Cc3ccc4cc(F)ccc4n3)CC2CCO)cc1 (stereo not shown)	-79.3%
CCOc1ccccc1OCC(=O)Nc1ccc(S(=O)(=O)Nc2nc(C)cc(C)n2)cc1	0.94%
COc1ccc(-c2noc(CSc3nc4ccccc4c(=O)n3-c3ccccc3)n2)cc1	1.58%
CC(C)(C)NC(=S)N/N=C\c1ccc(-c2ccc([N+](=O)[O-])cc2)o1	13.3%
O=C(Nc1nc(-c2ccccc2)cs1)c1ccc(N2CCOCC2)c([N+](=O)[O-])c1	31.6%
CCOC(=O)c1oc2ccccc2c1CN1CCCCC1.Cl	-9.66%
Cc1ccc(S(=O)(=O)N2CCN(c3ccc(C(F)(F)F)cc3[N+](=O)[O-])CC2)cc1	2.51%
Fc1ccc(N2Cc3ccsc3C=N2)cc1	9.09%
COc1ccc(N2CCN(CCOc3ccc4c(C)cc(=O)oc4c3)CC2)cc1	-37.8%
Cc1cccn2c(=O)c3cc(S(=O)(=O)c4ccccc4)c(=N)n(Cc4ccco4)c3nc12	5.3%
Cc1cc(OC(C)C(=O)NCCCn2ccnc2)c2c(C)cc(=O)oc2c1 (stereo not shown)	9.26%
Cc1ccc(C(=O)N/C(=C/c2cccs2)C(=O)N2CCCCCC2)cc1	-13.9%
CN1CCN(c2ccc(S(=O)(=O)N3CCCCC3)cc2NC(=O)Cc2ccc(Cl)cc2)CC1	-50.6%
Cl.N=c1n(CCN2CCCC2)c2ccccc2n1CC(O)c1ccc(Cl)c(Cl)c1 (stereo not shown)	-33.2%
O=C(CSc1ccc2nnc(-c3ccccn3)n2n1)N1CCN(c2ccccc2)CC1	-89.9%
CC1CCCN(CCCNC(=O)c2cn(C)c3ccc(S(=O)(=O)N(C)C4CCCCC4)cc3c2=O)C1 (stereo not shown)	-13.2%
O=[N+]([O-])c1ccc(-c2nc(Nc3ccc(O)cc3)c3ccccc3n2)cc1	13%

SMILES	hERG current change (%, negative = inhibition) at 1uM
Cc1cccn2c(=O)c3cc(C(=O)NC4CCCC4)c(=N)n(C4CCCCC4)c3nc12	-81.9%
CCCCC(=O)Nc1cccc(NC(=O)CC)c1	10.3%
O=C(O)c1ccc2c(c1)OCCOCCOCCOCCOCCO2	-12.4%
O=c1c2c3c(sc2n(CCN2CCOCC2)c(=O)n1Cc1ccco1)CCCCC3	-9.12%
N#CCCn1cc(C(=O)Nc2ccc(C(=O)O)cc2)c(-c2ccc([N+](=O)[O-])cc2)n1	16%
Cc1ccc(C)c2[nH]c(=O)c(CN(CCN3CCCC3)C(=O)Nc3cccc(Cl)c3)cc12	-35.6%
CC(C)(C)SCCNC(=O)c1ccc(Cl)c([N+](=O)[O-])c1	8.24%
CCCN1C(=O)C2(C(C(=O)c3ccc(C)o3)=C(O)C(=O)N2CCCOC)c2ccccc21 (stereo not shown)	7.99%
O=C1C=C(NCc2ccco2)CC(c2ccc(Cl)cc2)C1 (stereo not shown)	-34.8%
CCOCCCNC(=S)Nc1ccc2nc(N3CCCC3)cc(C)c2c1	-74.8%
Cc1ccc(Cl)cc1N1CCN(C(=O)c2cc3c(=O)[nH]c4ccccc4c3n2C)CC1	10.4%
O=C(O)c1cccc(-n2cc(-c3cccc(C(F)(F)F)c3)cn2)c1	4.88%
Cc1ccc2c(CN3CC(C)CC(C)C3)cc(=O)oc2c1C (stereo not shown)	9.29%
O=C(NCCN1CCN(Cc2ccccc2)CC1)c1ccc(CS(=O)(=O)c2ccc(Br)cc2)o1	-50.5%
Fc1cccc(Cc2noc(CN3CCCN(C4Cc5ccccc5C4)CC3)n2)c1	-86.9%
COc1cccc(-c2cc(CC3(O)CCN(CCCc4ccccc4)CC3)on2)c1	-39.3%
O=C(CN1CCN(Cc2ccccc2)CC1)Nc1ccc(Cl)cc1	-32.3%
CCOC(=O)N1CCN(C(=O)C2CCCN(c3nc4ccc(OCC)cc4s3)C2)CC1 (stereo not shown)	-3.97%
Cc1cccn2c(=O)c3cc(C(=O)NCC4CCCO4)c(=N)n(C4CCCCC4)c3nc12 (stereo not shown)	-83.7%
CC(C)c1csc(CN2CCN(Cc3ccccc3)C(CCO)C2)n1 (stereo not shown)	10.1%
O=C(CN1CCN(Cc2ccc(Cl)cc2)C1=O)NCCCN1CCOCC1	4.56%
CCCCOc1ccc(CSc2nnc(C)n2N)cc1[N+](=O)[O-]	-2.42%

SMILES	hERG current change (%, negative = inhibition) at 1uM
CCOC(=O)COc1ccc(S(=O)(=O)NCc2ccncc2)cc1	8.78%
CCOC(=O)C1(CCc2ccccc2)CCN(Cc2ccc(C(=O)OC)cc2)CC1	-86.1%
CCN(CCNC(=O)CCCn1nc(C)n2c(cc3sccc32)c1=O)c1ccccc1	-1.14%
COc1cccc2cc(C(=O)C3=C(O)C(=O)N(Cc4ccco4)C3c3cccnc3)oc12 (stereo not shown)	-5.76%
COc1cc(CN2CCN(c3cccc(C)c3C)CC2)cc(Br)c1O	1.25%
O=C(NNC(=O)c1ccc(Cl)c(S(=O)(=O)Nc2ccc(Cl)cc2)c1)c1ccc(=O)[nH]c1	14.5%
Cl.OC(COc1ccc(Cl)cc1)CN1CCC(Cc2ccccc2)CC1 (stereo not shown)	-89.6%
CCN(CC(=O)NCc1cccnc1)S(=O)(=O)c1ccc(OC)cc1	0.0713%
CCCc1ccc(-c2c(C)sc(N)c2C#N)cc1	16.9%
CN1CCN(C(=O)CCC(=O)NCc2ccc(F)cc2)CC1	9.84%
CCCCCC(=O)N1CCN(CCN=CC2=C(O)CC(c3ccco3)CC2=O)CC1 (stereo not shown)	-74.7%
CCN(CC)CCn1c(=N)n(CC(O)c2ccco2)c2ccccc21.Cl (stereo not shown)	-54.6%
c1cncc(-c2nc3ccccn3c2Nc2ccc3c(c2)OCCO3)c1	4.02%
Cc1ccc(N2C(=O)C3C4CC(=O)C(c5ccccc54)C3C2=O)cc1 (stereo not shown)	4.46%
COc1ccc(OC)c(/C=N/NC(=O)C(=O)N2CCCC2)c1	1.25%
CN(C)/C=N/c1cc(=O)[nH]c(=O)n1CC1CC1	17.1%
COc1ccc(C(=O)C2CCCN(Cc3c(C)[nH]c4ccccc34)C2)c(OC)c1 (stereo not shown)	-28.6%
Cc1ccc(S(=O)(=O)N2CCCC2C(=O)NCc2ccco2)cc1 (stereo not shown)	8.74%
CCn1ccnc1CN1CCC(CO)(CCOc2ccccc2)CC1	13.1%
